Only some compounds are listed: those with a hit (about 6.5% of all), similar ones and a draw of the others.
Lassa entry inh: qHTS for Inhibitors of binding or entry into cells for Lassa Virus. AID 540256, 2011. Potency, µM (titrated, usually from 37.9 µM), most hits filed as inhibitors. Lassa virus pseudotype entry inhibition, cell reporter. 300,000 compounds, 1.2% hits; calls by dose curve; tested in HEK293 cells; also: nearly all actives have a fitted effect of over 50% in size
FMDV antiviral: High Throughput Screening for Foot and Mouth Disease Virus Antivirals. FMDV antiviral cell-based qHTS. Potency, µM (doses to about 57.9 µM), actives largely listed as inhibitors. 410,000 compounds, 1.2% hits. AID 1159524, 2015; calls by dose curve; tested in HEK293T cells; also: read-out not given here; nearly all actives have a fitted effect of over 45% in size
HCMV antiviral: qHTS Assay for inhibitors of the human cytomegalovirus (HCMV); HFF cells, HCMV-luciferase reporter, 72 h; stronger effect = lower value; activity change, negative = inhibition, % at 57.5 µM; 410,000 compounds, 4.5% hits; in the data active = activity change below about -60%; inconclusive = no clear call, values can overlap the other calls; inactive = above about -39%
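Cell-based, HFFs, 1000 cells/well, 16 h 37C; cpds in DMSO + HCMV-luc, MOI 1 PFU/cell; 72 h 37C; OneGlo luminescence after 5 min RT; norm. to buffer vs Salinomycin 10uM.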
Vaccinia mCherry: qHTS for Stage-Specific Inhibitors of Vaccinia Orthopoxvirus: mCherry Reporter Primary qHTS | Vaccinia virus mCherry reporter infection, fluorescence | Potency, µM (doses to about 36.5 µM), hits mostly inhibitors | 310,000 compounds, 0.63% hits | AID 720579, 2013; calls by dose curve; tested in A549 cells; also: nearly all actives have a fitted effect of over 35% in size
Marburg entry inh: qHTS for inhibitors of binding or entry into cells for Marburg Virus; Marburg virus pseudotyped entry inhibition, cell reporter; 300,000 compounds, 1.8% hits; Potency, µM (series often up to 37.8 µM), usual class: inhibitors; calls by dose curve; tested in HEK293 cells
Vaccinia Venus: qHTS for Stage-Specific Inhibitors of Vaccinia Orthopoxvirus: Venus Reporter Primary qHTS; Vaccinia virus Venus reporter expression, fluorescence; AID 720580, 2013; Potency, µM (doses to about 36.5 µM), actives largely listed as inhibitors; 330,000 compounds, 0.46% hits; calls by dose curve; tested in A549 cells; also: nearly all actives have a fitted effect of over 30% in size
Each line names hits and unclear results; the compound was inactive in the other large screens; ! = repeats disagree.

Clc1ccc(-c2noc(CSc3nnc(-c4ccncc4)n3-c3ccccc3)n2)cc1	FMDV antiviral 25µM, HCMV antiviral -101, Marburg entry inh inconclusive (no result: Vaccinia mCherry, Vaccinia Venus)
Cc1c(/C(O)=C2/C(=O)C(=O)N(Cc3cccnc3)C2c2cccs2)cnn1-c1ccccc1 (configuration not stated)	none
CC1(C)CC(NC(=O)c2coc(=O)c(Br)c2)CC(C)(C)N1	FMDV antiviral 31.6µM (no result: Vaccinia mCherry)
O=C1C(SCCO)=C(SCCO)C(=O)c2ccccc21	Lassa entry inh 2.6µM, FMDV antiviral 10µM, HCMV antiviral -95, Vaccinia mCherry 10µM!, Marburg entry inh 4µM, Vaccinia Venus inconclusive
Cc1ccccc1Cn1cccc(C(=O)Nc2nc3ccccc3s2)c1=O	Lassa entry inh inconclusive, FMDV antiviral 22µM, HCMV antiviral -71 (no result: Marburg entry inh)
CCOC(=O)C1(Cc2cccc(OC)c2)CCN(CCO)CC1	none
CN(CC1CCCCC1)[C@H]1CC[C@@]23CCCN2C(=O)CCC[C@H]3[C@H]1Cc1ccccc1	none (no result: Lassa entry inh, FMDV antiviral, Vaccinia mCherry, Marburg entry inh, Vaccinia Venus)
COc1cccc(N(C(=O)c2cccs2)c2nc3ccccc3s2)c1	Lassa entry inh inconclusive, HCMV antiviral -101 (no result: Vaccinia mCherry)
CC1CCN(c2nc3ccccc3nc2N2CCC(C)CC2)CC1	none (no result: Lassa entry inh, FMDV antiviral, HCMV antiviral, Vaccinia mCherry, Vaccinia Venus)
CC(=C/c1ccccc1)/C=N/n1c(-c2ccncc2)n[nH]c1=S	HCMV antiviral inconclusive
CC1(C)OC(=O)C2=C(CC(CCc3ccccc3)OC2c2ccc(F)cc2)O1 (configuration not stated)	none (no result: Lassa entry inh, FMDV antiviral, Vaccinia mCherry, Marburg entry inh, Vaccinia Venus)
COc1cc(NC(=O)COn2nnc3ccc(S(C)(=O)=O)cc32)cc(OC)c1	Lassa entry inh inconclusive, HCMV antiviral -68
CCN1C(=O)/C(=C/C=C2\C=CN(CC)c3ccccc32)SC1=S	FMDV antiviral 13µM, Marburg entry inh inconclusive
Clc1cccc(Nc2ncnc3c2nc2n3CCCCC2)c1	none (no result: Marburg entry inh)
CC1Cc2ccccc2N1c1ncnc(N)c1[N+](=O)[O-] (configuration not stated)	FMDV antiviral inconclusive, HCMV antiviral -101 (no result: Vaccinia mCherry, Vaccinia Venus)
C=CC[C@H](CC(=O)N(CCO)Cc1ccccc1)C(=O)NC[C@H](OC(=O)[C@@H](CC=C)Cc1ccc(F)cc1)c1ccccc1	FMDV antiviral 35.5µM, Vaccinia mCherry inconclusive, Vaccinia Venus 11.2µM (no result: Lassa entry inh, Marburg entry inh)
COc1ccc(CNc2nc3ccccc3s2)cc1OC	Marburg entry inh inconclusive
CCOC(=O)/C(C#N)=C\c1c(OCC)n(CC)c2ccccc12	Lassa entry inh inconclusive, FMDV antiviral inconclusive, HCMV antiviral -69, Marburg entry inh inconclusive
CCCCCCN1Cc2ccccc2C1	Marburg entry inh inconclusive (no result: Vaccinia mCherry)
COc1ccccc1OCC(=O)Nc1ccc(S(=O)(=O)N(C)c2ccccc2)cc1	none (no result: Lassa entry inh, Vaccinia mCherry, Marburg entry inh, Vaccinia Venus)
CC(=O)Nc1ccc(NC(=O)C2CCN(c3cnccn3)CC2)cc1	none
O=C(CSc1nccn1Cc1ccc(Cl)cc1)NC1CCCC1	HCMV antiviral -63 (no result: Marburg entry inh)
CN(CCO)c1nc(-c2cccs2)nc2ccccc12	none (no result: Lassa entry inh, FMDV antiviral, HCMV antiviral, Marburg entry inh)
CC1(C)OC(=O)C(=NNc2ccccc2)C(=O)O1	Marburg entry inh inconclusive
COc1ccc(-c2nnc(-c3ccc(Br)o3)o2)cc1OC	HCMV antiviral -107 (no result: Vaccinia mCherry, Vaccinia Venus)
COC(=O)[C@@]1(C=C2c3ccc(F)cc3[C@@H](OC)[C@@H]2C)[C@@H]2C=CC[C@@H]21	none (no result: Lassa entry inh, FMDV antiviral, HCMV antiviral, Vaccinia mCherry, Vaccinia Venus)
Cc1nn(-c2nc3ccccc3[nH]2)c(N)c1-c1ccc(Cl)cc1	HCMV antiviral -67.7, Vaccinia mCherry inconclusive, Marburg entry inh inconclusive, Vaccinia Venus inconclusive
CCCC(=O)NC(c1ccccc1)c1c(O)ccc2ccccc12 (configuration not stated)	none (no result: Lassa entry inh, Vaccinia mCherry, Marburg entry inh, Vaccinia Venus)
CCN(CC)c1ccc2cc(-c3nc4ccccc4n3C)c(=O)oc2c1	HCMV antiviral -78.9, Vaccinia mCherry inconclusive, Vaccinia Venus inconclusive
COc1ccccc1C(=O)NCc1ccc(-c2nc3ccccc3s2)cc1	FMDV antiviral inconclusive, HCMV antiviral -61
O=C(CCl)Nc1cn(-c2ccccc2)nc1-c1ccc(F)cc1	Lassa entry inh 11µM, FMDV antiviral 16µM, HCMV antiviral -72, Vaccinia mCherry inconclusive, Marburg entry inh inconclusive
COc1ccc(NC(=O)N(C)C[C@@H]2OCCCC[C@@H](C)Oc3ccc(NS(C)(=O)=O)cc3C(=O)N([C@H](C)CO)C[C@@H]2C)cc1	none (no result: Lassa entry inh, FMDV antiviral, Vaccinia mCherry, Marburg entry inh, Vaccinia Venus)
Cn1nnc2c(NCc3ccco3)ncnc21	none (no result: Lassa entry inh, FMDV antiviral, HCMV antiviral, Marburg entry inh)
COC(=O)C1=C(C(=O)OC)[C@@H]2N(Cc3ccccc3)c3ccccc3[C@@]23C[C@@H](C(=O)OC)N(C(=O)c2ccc(Br)cc2)C3=N1	FMDV antiviral inconclusive, Vaccinia mCherry inconclusive, Vaccinia Venus 10µM (no result: Lassa entry inh, HCMV antiviral, Marburg entry inh)
C[n+]1ccccc1/C=C1\Sc2ccccc2N1CCO	Lassa entry inh inconclusive, HCMV antiviral inconclusive
O=C(CSc1ccccc1)Nc1ccccc1C(=O)O	Lassa entry inh inconclusive, Marburg entry inh 18µM (no result: Vaccinia mCherry, Vaccinia Venus)
Cc1ccc(C(=O)NCC(=O)Nc2ccncc2)cc1C	HCMV antiviral -73.8
c1ccc(N(c2ccccc2)c2nc(N3CCCC3)nc(-n3ccnc3)n2)cc1	Lassa entry inh 1.6µM, FMDV antiviral inconclusive, HCMV antiviral -66, Marburg entry inh inconclusive (no result: Vaccinia mCherry, Vaccinia Venus)
O=C(Nc1ccccn1)c1ccc(Cl)c(S(=O)(=O)N2CCc3ccccc32)c1	FMDV antiviral 25.1µM, HCMV antiviral -92.5 (no result: Lassa entry inh, Vaccinia mCherry, Marburg entry inh, Vaccinia Venus)
CCc1nnc2c(NCc3cccc(OC)c3)nc3ccccc3n12	none
CC1CN(C(=O)CCC(=O)Nc2cc(F)ccc2F)c2ccccc2S1 (configuration not stated)	HCMV antiviral -77.7 (no result: Marburg entry inh)
CCOC(=O)CCN1C(=O)[C@H]2[C@H]3[C@H](O)[C@H](O)C/C(=N/NC(=O)OCc4ccc(OC)cc4)[C@@H]3CC[C@@H]2C1=O	none (no result: Lassa entry inh, FMDV antiviral, HCMV antiviral, Vaccinia mCherry, Vaccinia Venus)
COc1ccc(CCN2C(=O)c3cccc4c(C(=O)N5CCCCC5)ccc(c34)C2=O)cc1OC	Lassa entry inh inconclusive, FMDV antiviral 14.1µM, HCMV antiviral -64.9, Marburg entry inh inconclusive
O=C(CCNC(=O)c1ccccc1)NC1CCCc2ccccc21 (configuration not stated)	Marburg entry inh inconclusive
O=c1[nH]c2ccccc2n1CCCN1CCN(C(c2ccccc2)c2ccccc2)CC1	Lassa entry inh 18.4µM, Marburg entry inh 12.6µM (no result: FMDV antiviral, HCMV antiviral, Vaccinia mCherry, Vaccinia Venus)
COc1ccccc1CNc1nc(-c2ccco2)nn1C(=O)c1ccccc1[N+](=O)[O-]	none
COc1ccc(OC)c(-c2nnc3n2N=C(c2ccc(OC(F)F)c(OCC4CC4)c2)CS3)c1	FMDV antiviral inconclusive (no result: Lassa entry inh, Vaccinia mCherry, Marburg entry inh, Vaccinia Venus)

Source: PubChem BioAssay (National Center for Advancing Translational Sciences (NCATS))
